We go through seven compounds from PubChem BioAssay (NCATS).

Experiment [1] deals with Lysosomal acid glucosylceramidase (Homo sapiens) (UniProt P04062). As to the kind of experiment: Glucocerebrosidase-p2 (AID 348; in the data active = potency below about 10 µM; also: potency is read from the fitted curve at half-maximal effect). Conditions: purified GBA, blue fluorogenic substrate, 40 min. The essentials:
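Compounds titrated from 0.6 nM upwards against 0.2 nM enzyme in pH 5.9 citric acid/KH2PO4, taurocholate, tween-20; blue fluorogenic substrate 80 uM, 40 min room temperature, stopped and read Ex 365/Em 440 for AC50.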

A short description of experiment [2]: AP1 Signaling Pathway (AID 357). Also: % is scaled to controls: 0 for no effect and ±100 for the full control effect. The following applies: ME-180 AP-1-bla reporter, EGF-induced, beta-lactamase ratio, 5 h; at 7.69 µM (top of the series) unless noted. An outline of the steps:
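ME-180 cells with beta-lactamase reporter under AP-1 response element, stimulated with EC50 EGF; compounds tested in titration series, 5 h at 37 °C. CCF4 substrate added 2.5 h at room temperature; 460/530 nm emission ratio gave %activity and AC50.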

Experiment [3] concerns the target Cytochrome P450 1A2 (Homo sapiens) (UniProt P05177). As to the kind of experiment: p450-cyp1a2 (AID 410; calls by dose curve; also: potency is read from the fitted curve at half-maximal effect;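 as to activity change, negative = inhibition: -100% = full effect of reference inhibitor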). The following applies: recombinant CYP1A2, luciferin-ME demethylation, luminescence; series mostly up to 11.4 µM. The essentials:
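20nM CYP1A2 with 100uM Luciferin-ME (at Km) in 100mM KPO4; compound preincubated 10 min, NADPH regeneration added, 60 min at room temperature. Luciferin quantified by luminescence after detection reagent; normalized to 57 uM furafylline.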

Experiment [4] is described as follows: NFAT Signaling Pathway (AID 444).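 Also: carbachol stimulus at about its EC50 of 1 µM final; % is scaled to controls: 0 for no effect and ±100 for the full control effect.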 Conditions: Jurkat NFAT-bla M1, carbachol, beta-lactamase ratio, 5 h; at 7.69 µM (top of the series) unless noted. An outline of the steps:
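Jurkat cells with NFAT-driven β-lactamase reporter and co-expressed M1 receptor, stimulated with carbachol (final 1 uM, ~EC50), compound titration, 5 h at 37 °C. CCF4 loaded 1 h at RT; 460/530 nm ratio gave %activity and AC50.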

Experiment [5] is described as follows: Stat Signaling Pathway (AID 446).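 Also: ME-180 cervical cancer cells given 40 pM IL-6 alongside compound; SIE-controlled beta-lactamase reporter measured as 460/530 nm FRET emission ratio; % is scaled to controls: 0 for no effect and ±100 for the full control effect.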 Conditions: ME-180 SIE beta-lactamase reporter, IL-6 stimulated, 5 h; at 7.69 µM (top of the series) unless noted. The essentials: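 IL-6/STAT signaling read in ME-180 cells via an SIE beta-lactamase reporter. Stimulus was 40 pM IL-6 (its AC50) for 5 hrs, so both activation and inhibition register.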
Experiment [6] deals with Glucocorticoid receptor (Homo sapiens) (UniProt P04150). As to the kind of experiment: GR-GFP Redistribution (AID 450;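 active = compounds whose dose series gives a full or clear partial fitted curve of increased nuclear translocation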; also: potency is read from the fitted curve at half-maximal effect). Conditions: U2OS GR-GFP nuclear translocation, laser cytometry, 2 h.
Glucocorticoid receptor (Homo sapiens), sequence (P04150 whole entry, looked up, the tested form may be a part): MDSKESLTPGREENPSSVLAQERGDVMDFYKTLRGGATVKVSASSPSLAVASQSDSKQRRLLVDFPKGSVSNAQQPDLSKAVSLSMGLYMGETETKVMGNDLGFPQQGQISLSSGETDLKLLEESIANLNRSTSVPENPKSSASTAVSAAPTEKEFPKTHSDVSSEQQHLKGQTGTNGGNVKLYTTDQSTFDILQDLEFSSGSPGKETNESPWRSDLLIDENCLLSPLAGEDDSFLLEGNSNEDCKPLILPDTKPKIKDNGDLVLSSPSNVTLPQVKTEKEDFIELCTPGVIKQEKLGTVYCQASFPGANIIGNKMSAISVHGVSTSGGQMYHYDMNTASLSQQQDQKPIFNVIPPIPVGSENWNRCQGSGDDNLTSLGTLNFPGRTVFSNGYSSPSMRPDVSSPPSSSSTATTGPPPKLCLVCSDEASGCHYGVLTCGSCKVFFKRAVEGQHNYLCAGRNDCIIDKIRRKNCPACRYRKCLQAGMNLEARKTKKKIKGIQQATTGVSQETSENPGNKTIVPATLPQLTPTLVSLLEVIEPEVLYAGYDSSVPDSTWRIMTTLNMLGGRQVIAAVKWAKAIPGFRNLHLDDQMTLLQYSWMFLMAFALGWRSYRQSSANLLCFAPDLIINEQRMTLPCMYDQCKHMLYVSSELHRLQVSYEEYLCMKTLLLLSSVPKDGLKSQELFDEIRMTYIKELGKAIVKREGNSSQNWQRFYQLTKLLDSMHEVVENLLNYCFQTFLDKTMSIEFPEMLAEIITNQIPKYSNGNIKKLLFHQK
Experiment [7] has the same target. The experiment is described as follows: GR-EFC Redistribution (AID 451; calls by dose curve; also: potency is read from the fitted curve at half-maximal effect). The following applies: CHO-K1 GR-EFC translocation, beta-gal luminescence, 2 h. An outline of the steps: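 CHO-K1 cells expressing nuclear EA and GR-ED fragments of b-gal; compounds titrated up to 46 uM final, 2 h at 37 C. GR nuclear translocation read as complemented b-gal luminescence after 1 h RT detection.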

In experiment [8] the target is Mitogen-activated protein kinase 10 (Mus musculus) (UniProt Q61831). The experiment is described as follows: JNK3 AlphaScreen Assay (AID 530).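 Also: kinase came from lysate of stimulated human HepG2 cells; signal reports phosphorylation of biotinylated GST-cJun 1-79 at Ser73 with 10 µM ATP; % is scaled to controls: 0 for no effect and ±100 for the full control effect.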 Conditions: JNK3 lysate, c-Jun phosphorylation; series mostly up to 57.1 µM. The essentials: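 Pre-activated (IL-1β/TNFα) JNK3 in HepG2 lysates phosphorylates biotin-GST-cJun(1-79), 10 uM ATP; anti-phospho-cJun(Ser73) AlphaScreen read at room temperature, pH 7.6 Tris buffer. Compounds pre-incubated 15 min as titrations.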

Experiment [9] deals with 3',5'-cyclic-AMP phosphodiesterase 4B (Homo sapiens) (UniProt Q07343). As to the kind of experiment: qHTS Assay for Inhibitors of PDE-IV (AID 607; active = well fitted activation curve with a large enough effect in the main read-out, with a control signal flat, not every such curve was filed as active; also: % of control where 0% means no effect). The following applies: HEK293 ACTOne CNG channel cells, membrane potential fluorescence; series mostly up to 22.9 µM. The essentials:
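Live HEK293 cells with a modified cyclic nucleotide-gated (CNG) channel report intracellular cAMP via membrane-potential dye fluorescence (ex 535/em 590 nm). Endogenous PDE-IV was targeted. Compounds were tested at up to 22.9 uM final; RO 20-1724 100 uM served as control.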

Experiment [10] has as its target Cytochrome P450 3A4 (Homo sapiens) (UniProt P08684). As to the kind of experiment: qHTS Assay for Activators of Cytochrome P450 3A4 (AID 885; active = well fitted curve in the direction sought with a large enough effect; an effect the other way counts as inactive or inconclusive; also: nearly all actives have a fitted effect of over 65% in size; also: potency is read from the fitted curve at half-maximal effect). The following applies: recombinant CYP3A4, Luciferin-PPXE luminescence, 60 min; series mostly up to 57.1 µM. An outline of the steps: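 Quantitative HTS format: compounds preincubated with 20nM human CYP3A4 and Luciferin-PPXE substrate at KM, reaction started by NADPH regeneration, stopped after 60 min, luciferase luminescence read 20 min later.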

In experiment [11] the target is Cytochrome P450 2D6 (Homo sapiens) (UniProt P10635). The experiment is described as follows: qHTS Assay for Inhibitors and Substrates of Cytochrome P450 2D6 (AID 891; active = well fitted curve in the direction sought with a large enough effect; an effect the other way counts as inactive or inconclusive; also: nearly all actives have a fitted effect of over 60% in size; also: potency is read from the fitted curve at half-maximal effect). Conditions: recombinant CYP2D6, luciferin-ME EGE luminescence; series mostly up to 11.4 µM. The essentials:
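Human CYP2D6 (5 nM) with 30 uM Luciferin-ME EGE (at Km) in 100 mM KPO4, compound preincubated 10 min, then NADPH regeneration system for 60 min at room temperature. Luciferin read by luminescence; normalized to 1.43 uM quinidine.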

In experiment [12] the target is Cytochrome P450 2C19 (Homo sapiens) (UniProt P33261). The experiment is described as follows: qHTS Assay for Inhibitors and Substrates of Cytochrome P450 2C19 (AID 899; active = well fitted curve in the direction sought with a large enough effect; an effect the other way counts as inactive or inconclusive; also: nearly all actives have a fitted effect of over 60% in size; also: potency is read from the fitted curve at half-maximal effect). The following applies: recombinant CYP2C19, luciferin-H EGE luminescence; series mostly up to 11.4 µM. An outline of the steps:
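Signal comes from luciferase acting on luciferin released by CYP2C19-mediated hydroxylation of Luciferin-H EGE, 10uM (KM). Assay mix: 5nM enzyme, 50mM KPO4; 60 min at 37C with NADPH regeneration. Data normalized against 57uM ketoconazole.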

Experiment [13] in a line: qHTS Assay for Identification of Small Molecule Agonists for Hypoxia Response Element Signaling Pathway (AID 914; active = well fitted activation curve with a large enough effect in the signal ratio, with a control signal flat, not every such curve was filed as active; the % refers to the signal ratio; also: % of control where 0% means no effect). The following applies: ME-180 (cervical carcinoma) HRE-bla reporter, beta-lactamase ratio, CoCl2, 17 h; hits give high values. An outline of the steps: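 HRE-bla ME-180 assay for agonist-like enhancement of an EC50 CoCl2 stimulus: 17 h at 37 degrees Celsius, CCF4 for 2.5 h, ratiometric 460/530 nm signal converted to %Activity and fitted to AC50.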

Experiment [14] has as its target Cytochrome P450 3A4 (Homo sapiens) (UniProt P08684). As to the kind of experiment: qHTS Assay for Inhibitors and Substrates of Cytochrome P450 3A4 (AID 884; active = well fitted curve in the direction sought with a large enough effect; an effect the other way counts as inactive or inconclusive; also: % is scaled to controls: 0 for no effect and ±100 for the full control effect; nearly all actives have a fitted effect of over 50% in size). Conditions: recombinant CYP3A4, Luciferin-PPXE luminescence; series mostly up to 57.1 µM. The essentials:
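20 nM human CYP3A4 with 25 uM Luciferin-PPXE (at KM) in 200 mM KPO4, preincubated 10 min with compound; NADPH regeneration started a 60 min RT reaction. Luciferin detected by luminescence, normalized to 57 uM ketoconazole as full inhibition.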

The structures appear in SMILES notation. A number with no mark means an inactive call. Records with an inconclusive call do not appear. Active and inactive are the calls of the source. Unless noted, calls follow the shape of the dose curve; as a rule, active = well fitted curve in either direction with a large enough effect (not every such curve was filed as active); inconclusive = small, poorly fitted or top-dose-only effect, or another doubt; inactive = flat fitted curve, though single readings scatter.

Cytochrome P450 1A2 (Homo sapiens), sequence (P05177 whole entry, looked up): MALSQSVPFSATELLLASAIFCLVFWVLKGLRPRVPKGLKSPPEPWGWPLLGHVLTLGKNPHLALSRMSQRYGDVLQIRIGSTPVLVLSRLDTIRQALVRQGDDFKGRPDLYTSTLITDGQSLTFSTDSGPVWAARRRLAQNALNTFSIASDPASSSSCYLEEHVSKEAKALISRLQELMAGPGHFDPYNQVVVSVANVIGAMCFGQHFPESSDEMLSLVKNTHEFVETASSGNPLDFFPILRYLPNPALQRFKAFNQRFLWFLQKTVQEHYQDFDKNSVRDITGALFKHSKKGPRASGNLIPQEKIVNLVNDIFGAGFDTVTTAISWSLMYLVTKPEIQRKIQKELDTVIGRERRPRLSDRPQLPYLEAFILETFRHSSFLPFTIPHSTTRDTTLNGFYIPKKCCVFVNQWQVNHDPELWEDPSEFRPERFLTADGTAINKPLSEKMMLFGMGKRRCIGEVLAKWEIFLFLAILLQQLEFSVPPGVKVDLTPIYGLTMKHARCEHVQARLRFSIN
3',5'-cyclic-AMP phosphodiesterase 4B (Homo sapiens), sequence (Q07343 whole entry, looked up): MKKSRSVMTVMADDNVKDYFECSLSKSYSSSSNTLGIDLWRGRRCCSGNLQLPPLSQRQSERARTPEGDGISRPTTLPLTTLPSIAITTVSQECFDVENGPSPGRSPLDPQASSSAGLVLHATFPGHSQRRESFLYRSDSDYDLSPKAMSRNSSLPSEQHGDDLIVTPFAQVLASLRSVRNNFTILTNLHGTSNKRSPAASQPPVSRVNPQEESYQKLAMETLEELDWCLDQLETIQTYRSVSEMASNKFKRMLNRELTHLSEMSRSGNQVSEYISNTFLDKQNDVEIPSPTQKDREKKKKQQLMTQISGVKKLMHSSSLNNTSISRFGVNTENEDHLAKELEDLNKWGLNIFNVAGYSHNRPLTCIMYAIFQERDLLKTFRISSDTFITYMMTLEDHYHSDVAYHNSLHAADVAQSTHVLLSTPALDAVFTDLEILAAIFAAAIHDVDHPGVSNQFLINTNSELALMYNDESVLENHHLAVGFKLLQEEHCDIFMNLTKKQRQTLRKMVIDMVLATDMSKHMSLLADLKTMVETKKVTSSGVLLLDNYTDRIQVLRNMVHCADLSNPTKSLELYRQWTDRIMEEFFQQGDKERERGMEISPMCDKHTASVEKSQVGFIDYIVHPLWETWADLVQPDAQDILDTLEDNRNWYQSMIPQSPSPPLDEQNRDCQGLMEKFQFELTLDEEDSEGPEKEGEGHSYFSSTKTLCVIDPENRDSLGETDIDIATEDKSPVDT
Cytochrome P450 3A4 (Homo sapiens), sequence (P08684 whole entry, looked up): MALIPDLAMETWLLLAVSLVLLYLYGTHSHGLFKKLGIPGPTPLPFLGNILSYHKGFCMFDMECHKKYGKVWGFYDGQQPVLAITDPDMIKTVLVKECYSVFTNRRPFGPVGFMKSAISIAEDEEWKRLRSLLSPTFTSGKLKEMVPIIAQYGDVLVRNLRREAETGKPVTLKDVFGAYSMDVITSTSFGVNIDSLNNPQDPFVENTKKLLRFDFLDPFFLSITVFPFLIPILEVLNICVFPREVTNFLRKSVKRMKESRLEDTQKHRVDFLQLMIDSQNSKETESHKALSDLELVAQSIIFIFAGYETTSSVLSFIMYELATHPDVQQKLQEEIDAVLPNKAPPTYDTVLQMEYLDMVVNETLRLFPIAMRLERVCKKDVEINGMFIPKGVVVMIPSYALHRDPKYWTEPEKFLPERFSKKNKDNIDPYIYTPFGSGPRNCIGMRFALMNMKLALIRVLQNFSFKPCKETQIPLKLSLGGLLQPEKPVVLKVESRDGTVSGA
Lysosomal acid glucosylceramidase (Homo sapiens), sequence (P04062 whole entry, looked up): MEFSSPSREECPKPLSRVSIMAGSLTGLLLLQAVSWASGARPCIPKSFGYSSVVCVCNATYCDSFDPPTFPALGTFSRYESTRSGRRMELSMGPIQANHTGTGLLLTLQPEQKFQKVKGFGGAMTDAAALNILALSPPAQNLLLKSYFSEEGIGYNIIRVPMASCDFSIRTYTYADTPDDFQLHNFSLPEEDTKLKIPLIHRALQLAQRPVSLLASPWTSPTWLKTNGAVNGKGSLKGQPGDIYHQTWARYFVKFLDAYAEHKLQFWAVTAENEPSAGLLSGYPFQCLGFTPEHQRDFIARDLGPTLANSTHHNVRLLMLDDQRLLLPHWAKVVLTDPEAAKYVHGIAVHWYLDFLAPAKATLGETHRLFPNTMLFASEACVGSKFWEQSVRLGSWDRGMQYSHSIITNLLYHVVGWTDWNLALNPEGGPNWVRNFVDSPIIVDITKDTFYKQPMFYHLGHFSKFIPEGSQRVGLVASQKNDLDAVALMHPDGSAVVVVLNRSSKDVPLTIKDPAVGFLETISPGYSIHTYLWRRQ
Cytochrome P450 2D6 (Homo sapiens), sequence (P10635 whole entry, looked up): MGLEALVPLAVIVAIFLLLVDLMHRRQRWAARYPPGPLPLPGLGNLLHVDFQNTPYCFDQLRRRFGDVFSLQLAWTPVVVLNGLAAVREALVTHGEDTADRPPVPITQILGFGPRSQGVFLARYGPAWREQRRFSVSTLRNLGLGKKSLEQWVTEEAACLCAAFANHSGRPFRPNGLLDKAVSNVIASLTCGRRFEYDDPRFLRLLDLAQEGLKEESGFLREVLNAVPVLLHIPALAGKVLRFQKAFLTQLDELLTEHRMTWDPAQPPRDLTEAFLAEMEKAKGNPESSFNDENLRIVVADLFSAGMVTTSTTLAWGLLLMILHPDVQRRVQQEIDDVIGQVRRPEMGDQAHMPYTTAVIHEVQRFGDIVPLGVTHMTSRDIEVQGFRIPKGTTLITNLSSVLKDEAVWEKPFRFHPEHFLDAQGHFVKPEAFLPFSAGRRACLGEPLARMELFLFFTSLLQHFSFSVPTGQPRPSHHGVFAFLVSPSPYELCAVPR
Cytochrome P450 2C19 (Homo sapiens), sequence (P33261 whole entry, looked up): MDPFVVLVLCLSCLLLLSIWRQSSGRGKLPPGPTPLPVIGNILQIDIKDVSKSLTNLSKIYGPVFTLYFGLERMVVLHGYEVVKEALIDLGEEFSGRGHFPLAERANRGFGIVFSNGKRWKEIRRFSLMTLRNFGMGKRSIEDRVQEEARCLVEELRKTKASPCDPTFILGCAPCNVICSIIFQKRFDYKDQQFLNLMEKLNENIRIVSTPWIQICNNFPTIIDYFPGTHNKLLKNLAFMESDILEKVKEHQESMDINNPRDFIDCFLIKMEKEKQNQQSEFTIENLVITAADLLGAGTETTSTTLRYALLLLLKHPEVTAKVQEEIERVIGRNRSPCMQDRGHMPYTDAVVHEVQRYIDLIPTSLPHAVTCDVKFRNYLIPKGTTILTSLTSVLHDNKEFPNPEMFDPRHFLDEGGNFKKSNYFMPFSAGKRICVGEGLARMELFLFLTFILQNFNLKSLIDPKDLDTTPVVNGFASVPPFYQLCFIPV

Regarding `Oc1ccc(CCNCc2cc3c(cc2Br)OCO3)cc1`, the Potency is more than 11.4 µM in experiment [1]; 1 µM (active) in experiment [3]; more than 46 µM in experiment [6]; more than 9.22 µM in experiment [7]; 0.316 µM (active) in [11]; 5.01 µM (active) in experiment [12]. For the same compound, the activity change, negative = inhibition in experiment [2] is -4.32%; in experiment [4], -17%; in experiment [8] it was 0.159% [at 11.4 µM]. Also, in experiment [5], the activity, negative = inhibition is 9.31%. Further, in experiment [9], the outcome was inactive. Besides, the activity change, positive = activation in [10] is -36.4% [at 11.4 µM]. In addition, the activation in experiment [13] was -17.8%.

For the compound `O=C1N[C@@]2(CN3CCC2CC3)C(=O)N1CN(Cc1ccccc1)c1ccccc1`, the Potency in experiment [1] is more than 11.4 µM; in experiment [3], 0.398 µM (active); in experiment [6] it was more than 46 µM; in experiment [7], more than 9.22 µM. In addition, the activity change, negative = inhibition in experiment [2] is -6.81%; in experiment [4], 6.45%; in experiment [8], 4.81% [at 11.4 µM]. In experiment [5], the activity, negative = inhibition is -6.68%. Besides, the outcome in experiment [9] was inactive.

`N=C(N)n1cc(/C=N\N=C(N)N)cn1`: the Potency was more than 11.4 µM in experiment [1], more than 46 µM in [6] and more than 9.22 µM in [7]. Also, the activity change, negative = inhibition in [2] was 8.06%; in experiment [3], 7.8% [at 2.29 µM]; in [4], 8.05%; in [8], 6.38% [at 11.4 µM]. The activity, negative = inhibition in experiment [5] was 9.59%. Moreover, the compound was classed as inactive in experiment [9]. In addition, the Potency result in [11] is “inactive”.

For `N[C@@H](CSC1c2ccccc2-c2ccccc21)C(=O)O`, the Potency is more than 11.4 µM in experiment [1], 2.51 µM (active) in experiment [3], more than 46 µM in experiment [6] and more than 9.22 µM in experiment [7]. Also, the activity change, negative = inhibition was 0.63% in [2], -6.99% in [4] and -0.997% [at 11.4 µM] in [8]. In experiment [5], the activity, negative = inhibition was 3%. The outcome in [9] was inactive.

Consider `COc1cc2c(cc1OC)[C@@]13CCN4CC5=CCO[C@H](CC(=O)O)[C@@H]([C@H]1N2)[C@H]5C[C@H]43`, for which the results for the Potency in experiment [1], in [6] and in [7] were more than 11.4 µM, more than 46 µM and more than 9.22 µM, respectively. In addition, the activity change, negative = inhibition was -1.41% in [2], 9.02% in experiment [4] and 4.42% [at 11.4 µM] in experiment [8]. Also, the Potency entry in [3] was “inactive”. The activity, negative = inhibition in [5] is 1.37%. The compound was classed as inactive in experiment [9].

As for `NCCP(=O)(O)O`, the Potency in experiment [1] is more than 11.4 µM; in experiment [6], more than 46 µM; in experiment [7] it was more than 9.22 µM. The figures for the activity change, negative = inhibition in experiment [2], in experiment [4] and in experiment [8] were 3.81%, 9.11% and 3.4% [at 11.4 µM], respectively. Further, the Potency entry in [3] is “inactive”. Moreover, the activity, negative = inhibition in [5] was 10.6%. Also, the outcome in experiment [9] was inactive. For the same compound, in [13], the activation is 0.635%.

With `CC(=O)O[C@H]1CC[C@@]2(C)[C@@H](CC[C@H]3[C@H]2CC(=O)[C@]2(C)[C@@H]3C[C@@H](N3CC3)[C@H]2C(C)=O)C1`, the Potency in experiment [1] is more than 11.4 µM; in experiment [3] it was 0.0398 µM (active); in experiment [6], more than 46 µM; in [7], more than 9.22 µM; in experiment [10] it was 3.98 µM (active). In addition, the activity change, negative = inhibition in experiment [2] is 4.13%; in [4] it was 13.1%; in experiment [8], -0.773% [at 11.4 µM]; in experiment [14], 71.6% [at 11.4 µM]. Moreover, the activity, negative = inhibition in experiment [5] was 5.02%. The call in experiment [9] was inactive. Moreover, the Potency entry in [12] is “inactive”. Moreover, in [13], the activation is 5.69%.
